About 83,000 compounds went through this panel and 20% of them were active in at least one assay; those are over-represented in the sample as a whole.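 How to read the values: 0–100, growth inhibition (40 = 60% inhibited); 0, no net growth; -100 to 0, cell death (-40 = 40% of starting cells died; -100 = all dead).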 Unmarked numbers belong to inactive results. Active and inactive are the calls of the source. How the source made its calls: active means growth percent below 10; inactive means the rest.

Some test systems named below: SK-MEL-2 melanoma; EKVX NSCLC; SN12C renal; UO-31 renal; TK-10 renal; ACHN renal; CAKI-1 renal; A498 renal; CCRF-CEM leukemia; MOLT-4 leukemia; SR leukemia; RPMI-8226 leukemia; OVCAR-8 ovarian; OVCAR-5 ovarian; OVCAR-4 ovarian; SK-OV-3 ovarian; OVCAR-3 ovarian; HS 578T breast; NCI/ADR-RES ovarian; IGROV1 ovarian.
Holding throughout (experiment): NCI-60 one-dose screen, 48 h (100 = growth as untreated, 0 = no growth, -100 = all killed)
Holding throughout (conditions): 10 µM unless noted

On to `Cn1ccnc1C(=O)/C=C/c1ccccc1`, for which the growth with SK-MEL-2 melanoma was 46.9%; in the experiment on EKVX NSCLC, -9.85% (active); in the experiment on SN12C renal, 41.6%; in the experiment on UO-31 renal it was -33.7% (active); with TK-10 renal, 15.3%; in the experiment with ACHN renal, 33%. For the same molecule, the growth in the experiment with CAKI-1 renal is 11.7%; with A498 renal, -15.9% (active); in the experiment on CCRF-CEM leukemia, 9.1% (active); with MOLT-4 leukemia, 70%; with SR leukemia it was 18.9%; with RPMI-8226 leukemia it was -8.79% (active). Besides, the growth is 20.9% in the experiment on OVCAR-8 ovarian; 38.7% in the experiment with OVCAR-5 ovarian; 26.8% in the experiment with OVCAR-4 ovarian; 27.5% in the experiment on SK-OV-3 ovarian; 0.598% (active) with OVCAR-3 ovarian; -2.82% (active) in the experiment with HS 578T breast. The growth in the experiment with NCI/ADR-RES ovarian is 20.9%.
For the molecule `COc1ccc2[nH]cc(-c3noc(C(=O)c4cn(C)c5ccc(F)cc45)n3)c2c1`, the growth was 94.7% in the experiment with SK-MEL-2 melanoma; 76.9% in the experiment with EKVX NSCLC; 93% in the experiment with SN12C renal; 67.9% in the experiment on UO-31 renal; 113% in the experiment with TK-10 renal; 88.4% with ACHN renal. Moreover, the growth in the experiment with CAKI-1 renal is 81.5%; in the experiment with A498 renal it was 95.8%; with CCRF-CEM leukemia, 99.2%; in the experiment on MOLT-4 leukemia it was 95.4%; in the experiment with SR leukemia, 89.7%; in the experiment with RPMI-8226 leukemia it was 104%. Moreover, the growth in the experiment with OVCAR-8 ovarian was 93.6%; in the experiment with OVCAR-5 ovarian, 99.9%; in the experiment on OVCAR-4 ovarian, 95.2%; in the experiment with SK-OV-3 ovarian it was 87.3%; with OVCAR-3 ovarian, 97.5%; in the experiment with HS 578T breast, 90.9%. Moreover, the growth in the experiment on NCI/ADR-RES ovarian was 96%.
In the case of `O=C(Cc1ccccc1Nc1c(Cl)cccc1Cl)NN1C(=O)/C(=C/c2ccc(Br)cc2)SC1=S`, the growth is 99.9% in the experiment with SK-MEL-2 melanoma; 98.5% in the experiment on EKVX NSCLC; 100% in the experiment on SN12C renal; 90.9% in the experiment on UO-31 renal; 107% with TK-10 renal; 104% in the experiment on ACHN renal. The growth in the experiment on CAKI-1 renal was 100%; in the experiment on A498 renal, 107%; with CCRF-CEM leukemia it was 107%; in the experiment on MOLT-4 leukemia, 107%; in the experiment on SR leukemia it was 132%; with RPMI-8226 leukemia, 106%. In addition, the growth in the experiment with OVCAR-8 ovarian is 100%; with OVCAR-4 ovarian, 114%; in the experiment on SK-OV-3 ovarian, 100%; in the experiment on OVCAR-3 ovarian it was 109%; in the experiment with HS 578T breast, 96.4%; in the experiment on NCI/ADR-RES ovarian, 105%.
`CCCOc1cc2ccccc2cc1C(=O)Nc1nc(NC)c2c(ccc3nccc32)[nH]1`: the growth with SK-MEL-2 melanoma is -60.8% (active); in the experiment on EKVX NSCLC, -78.4% (active); in the experiment with SN12C renal, -71.7% (active); with UO-31 renal it was -88.8% (active); in the experiment with TK-10 renal, -65.8% (active); in the experiment with ACHN renal, -90.7% (active). Also, the growth with CAKI-1 renal was -63.8% (active); in the experiment on A498 renal it was -92% (active); with CCRF-CEM leukemia, -30.2% (active); in the experiment with MOLT-4 leukemia, -56.1% (active); in the experiment on SR leukemia, -49.3% (active); with RPMI-8226 leukemia, -46% (active). Also, the growth is -33.2% (active) in the experiment with OVCAR-8 ovarian; -58.5% (active) in the experiment with OVCAR-4 ovarian; -86.9% (active) in the experiment on SK-OV-3 ovarian; -67.2% (active) in the experiment with IGROV1 ovarian; -76% (active) in the experiment on OVCAR-3 ovarian; -56.3% (active) with HS 578T breast. In addition, in the experiment with NCI/ADR-RES ovarian, the growth was -17% (active).
For the molecule `CN1CCN(CCCOc2cccc3nc(Nc4cc(Cl)cc(Cl)c4)ccc23)CC1`, the growth in the experiment on SK-MEL-2 melanoma is 86.9%; in the experiment on EKVX NSCLC, 26.6%; in the experiment on SN12C renal, 36.1%; in the experiment on UO-31 renal it was -15.8% (active); in the experiment with TK-10 renal, 71.9%; with ACHN renal, -5.36% (active). The growth in the experiment on CAKI-1 renal was 30.7%; with A498 renal it was 23.8%; in the experiment with CCRF-CEM leukemia it was -40.7% (active); in the experiment with MOLT-4 leukemia, -47.7% (active); in the experiment with SR leukemia, -30.2% (active); with RPMI-8226 leukemia it was -14.8% (active). Besides, the growth is 51.4% in the experiment on OVCAR-8 ovarian; 42.7% with OVCAR-4 ovarian; 90.2% in the experiment with SK-OV-3 ovarian; 42.8% in the experiment with IGROV1 ovarian; 26.3% in the experiment on OVCAR-3 ovarian; 37.5% in the experiment on HS 578T breast. Further, the growth with NCI/ADR-RES ovarian is 6.46% (active).
As to `CCc1nnc(CNc2ccc(Cl)cc2)o1`, the growth in the experiment with SK-MEL-2 melanoma is 90.6%; in the experiment on EKVX NSCLC, 91.3%; in the experiment on SN12C renal, 95.8%; with UO-31 renal it was 73.7%; in the experiment on TK-10 renal, 114%; in the experiment on ACHN renal, 86.8%. Also, the growth in the experiment on CAKI-1 renal was 89.9%; in the experiment with A498 renal, 106%; in the experiment with CCRF-CEM leukemia, 114%; in the experiment with MOLT-4 leukemia it was 89.7%; with SR leukemia, 88.6%; in the experiment with RPMI-8226 leukemia, 103%. Further, the growth in the experiment with OVCAR-8 ovarian was 109%; with OVCAR-5 ovarian, 95.6%; in the experiment on OVCAR-4 ovarian, 99.2%; in the experiment on SK-OV-3 ovarian, 88.5%; in the experiment with OVCAR-3 ovarian, 99.9%; in the experiment on HS 578T breast, 102%. Besides, the growth in the experiment on NCI/ADR-RES ovarian is 97.8%.
Turning to `CC(=O)Nc1ccc(S(=O)(=O)Nc2cccc(-c3nc(-c4ccc(NC(=O)c5cccnc5)cc4Cl)no3)c2)cc1`, the growth with SK-MEL-2 melanoma is 35.9%; with EKVX NSCLC, 54.3%; in the experiment on SN12C renal it was 41.3%; in the experiment with UO-31 renal it was 82.9%; in the experiment on TK-10 renal, 69.9%; in the experiment with ACHN renal, 81.2%. Moreover, the growth was 90.6% with CAKI-1 renal; 36.9% with A498 renal; 23.3% in the experiment with CCRF-CEM leukemia; 25.8% in the experiment with MOLT-4 leukemia; 19% with SR leukemia; 43.8% in the experiment on RPMI-8226 leukemia. Further, the growth with OVCAR-8 ovarian was 38.8%; with OVCAR-4 ovarian, 53%; in the experiment with SK-OV-3 ovarian it was 20.9%; in the experiment on IGROV1 ovarian, 54.7%; with OVCAR-3 ovarian, 20.7%; with HS 578T breast it was 24.5%. Also, the growth in the experiment with NCI/ADR-RES ovarian is 94.7%.
Take `CCCOc1cc2ccccc2cc1C(=O)Nc1nc(N)c2c(ccc3nccc32)[nH]1`: the growth in the experiment on SK-MEL-2 melanoma was -49.6% (active); in the experiment on EKVX NSCLC it was -73.7% (active); in the experiment with SN12C renal it was -63.6% (active); with UO-31 renal it was -65% (active); in the experiment with TK-10 renal, -37.3% (active); in the experiment with ACHN renal it was -80.9% (active). Also, the growth with CAKI-1 renal was -46.7% (active); in the experiment with A498 renal it was -87.6% (active); with CCRF-CEM leukemia it was -13% (active); in the experiment with MOLT-4 leukemia, -40.9% (active); in the experiment on SR leukemia, -16.2% (active); with RPMI-8226 leukemia, -40.5% (active). In addition, the growth in the experiment with OVCAR-8 ovarian is -49% (active); with OVCAR-4 ovarian, -50.9% (active); in the experiment with SK-OV-3 ovarian, -77.2% (active); in the experiment with IGROV1 ovarian, -47% (active); in the experiment on OVCAR-3 ovarian, -60.5% (active); in the experiment on HS 578T breast, -56.1% (active). Moreover, the growth with NCI/ADR-RES ovarian was -8.57% (active).

For the origin of these results see PubChem BioAssay (NCI).
